Among the test systems are NCI-H23 lung; NCI-H226 lung; NCI-H322M lung; HOP-62 NSCLC; NCI-H460 lung; NCI-H522 lung; A549/ATCC NSCLC; 786-0 renal; COLO 205 colon; DU-145 prostate.
Common to all, as to experiment: NCI-60 one-dose screen, 48 h (100 = growth as untreated, 0 = no growth, -100 = all killed)
Holding throughout (settings): 10 µM

About 83,000 compounds went through this panel and 20% of them were active in at least one assay; those are over-represented in the sample as a whole.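 Single-dose data. Exposure time 48 hours. Values below 10 considered active.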 A number with no mark means an inactive call. Active and inactive are the calls of the source.

Data on 14 molecules can be found in PubChem BioAssay (NCI).

In the case of `FC(F)(F)c1ccc2nc(-c3nc(-c4ccccc4)n4ccccc34)[nH]c2c1`, the growth is 78.9% with NCI-H23 lung; 99.4% in the experiment with NCI-H226 lung; 55% with NCI-H322M lung; 110% in the experiment with HOP-62 NSCLC; 59.4% in the experiment with NCI-H460 lung; 68.3% in the experiment on NCI-H522 lung. Further, the growth was 49.5% in the experiment on A549/ATCC NSCLC, 40.2% in the experiment with 786-0 renal, 58.9% with COLO 205 colon and 68.7% in the experiment with DU-145 prostate.
For the molecule `O=C(Nc1ccc(CO)cc1)c1ccccc1Nc1ccnc(C(F)(F)F)c1`, the growth with NCI-H23 lung is 96.5%; in the experiment with NCI-H226 lung, 105%; in the experiment with NCI-H322M lung it was 113%; in the experiment on HOP-62 NSCLC, 95.4%; in the experiment on NCI-H460 lung, 103%; with NCI-H522 lung, 93.7%. For the same molecule, the growth is 99.5% with A549/ATCC NSCLC, 102% with 786-0 renal, 104% in the experiment with COLO 205 colon and 106% in the experiment on DU-145 prostate.
For the molecule `COc1ccc2c(c1)C(=O)c1c-2c(=O)n(CCCN(C)C)c2cc(OC)c(OC)cc12`, the growth in the experiment on NCI-H23 lung is 48.8%; in the experiment with NCI-H226 lung, 70.5%; in the experiment with NCI-H322M lung, 80%; with HOP-62 NSCLC, 51.4%; with NCI-H460 lung it was 10.9%; with NCI-H522 lung it was 56.5%. Moreover, the growth in the experiment on A549/ATCC NSCLC was 56.3%; in the experiment with 786-0 renal, 71.8%; in the experiment on COLO 205 colon, 100%; in the experiment with DU-145 prostate it was 26.9%.
Take `CC[C@H](C)C(=O)O[C@H]1CCC=C2C=C[C@H](C)C(CCC3C[C@@H](O)CC(=O)O3)[C@H]21` (stereo not given in full): the growth was 64.4% with NCI-H23 lung; 76.8% in the experiment with NCI-H226 lung; 44.6% in the experiment on NCI-H322M lung; 87% in the experiment with HOP-62 NSCLC; 92.9% in the experiment on NCI-H460 lung; 23% in the experiment on NCI-H522 lung. Moreover, the growth was 97.2% in the experiment on A549/ATCC NSCLC, 84.8% in the experiment with 786-0 renal, 89% in the experiment with COLO 205 colon and 110% in the experiment on DU-145 prostate.
Consider `CCN(CC)CCSCCCNc1c2ccc(Cl)cc2nc2ccc(OC)cc12`, for which the growth is -30.8% (active) in the experiment with NCI-H23 lung; 48.7% in the experiment with NCI-H226 lung; -35.6% (active) in the experiment with NCI-H322M lung; -31.6% (active) in the experiment on HOP-62 NSCLC; -39.7% (active) in the experiment on NCI-H460 lung; -79.1% (active) in the experiment with NCI-H522 lung. In addition, the growth in the experiment on A549/ATCC NSCLC was -29.5% (active); in the experiment with 786-0 renal it was -37.3% (active); in the experiment on COLO 205 colon it was -82.9% (active); in the experiment with DU-145 prostate, 1.82% (active).
Regarding `CCC(=O)N1C/C(=C/c2ccc(Cl)cc2)C(=O)/C(=C/c2ccc(Cl)cc2)C1`, the growth in the experiment with NCI-H23 lung is -25.6% (active); in the experiment with NCI-H226 lung it was -53.9% (active); in the experiment on NCI-H322M lung it was -16.6% (active); with HOP-62 NSCLC, -53% (active); in the experiment on NCI-H460 lung, -13.8% (active); in the experiment with NCI-H522 lung, -58.7% (active). Also, the growth with A549/ATCC NSCLC was -26.7% (active); in the experiment with 786-0 renal, -69% (active); in the experiment on COLO 205 colon, -76.5% (active); with DU-145 prostate, -41.6% (active).
Take `Nc1c(C(=O)Nc2cccc3ccccc23)sc2nc3c(cc12)C(=O)CCC3`: the growth is 18% with NCI-H23 lung; 54.1% in the experiment with NCI-H226 lung; 37.6% in the experiment with NCI-H322M lung; 26.1% with HOP-62 NSCLC; 5.05% (active) in the experiment on NCI-H460 lung; -8.85% (active) in the experiment on NCI-H522 lung. Besides, the growth in the experiment with A549/ATCC NSCLC was 23.4%; in the experiment with 786-0 renal, 46.1%; with COLO 205 colon, -20.7% (active); with DU-145 prostate, -9.63% (active).
Turning to `CCN1Cc2c(/C=C/c3ccccc3)nc3ccc(OC)cc3c2N(c2cccc(Cl)c2)C1`, the growth in the experiment on NCI-H23 lung was 59.1%; with NCI-H226 lung, 92%; with NCI-H322M lung, 90.7%; with HOP-62 NSCLC, 107%; in the experiment with NCI-H460 lung it was 71.7%; in the experiment with NCI-H522 lung, 63.7%. Also, the growth in the experiment with A549/ATCC NSCLC is 33.6%; with 786-0 renal, 72.3%; with COLO 205 colon, 81.8%; with DU-145 prostate, 112%.
`O=C(/C=C/c1cc2ccccc2[nH]c1=O)c1ccc2c(c1)OCO2`: the growth in the experiment on NCI-H23 lung is 98.5%; in the experiment with NCI-H226 lung, 114%; with NCI-H322M lung it was 92%; with HOP-62 NSCLC, 98%; with NCI-H460 lung it was 94.4%; in the experiment on NCI-H522 lung, 3.16% (active). In addition, the growth with A549/ATCC NSCLC is 93.4%; in the experiment with 786-0 renal, 102%; in the experiment with COLO 205 colon it was 95.7%; in the experiment on DU-145 prostate it was 102%.
Consider `N#CSCC1CC(O)(c2ccccc2)CC(c2ccc(Cl)cc2)O1` (stereo not given), for which the growth with NCI-H23 lung was 35.6%; in the experiment on NCI-H226 lung, 89.3%; in the experiment with NCI-H322M lung, 52.4%; in the experiment with HOP-62 NSCLC, 75.1%; with NCI-H460 lung, 37.2%; in the experiment on NCI-H522 lung, 4.64% (active). Besides, the growth in the experiment with A549/ATCC NSCLC is 68.5%; in the experiment with 786-0 renal, 37%; in the experiment on COLO 205 colon it was 59.2%; with DU-145 prostate, 33%.
As for `CN1c2ccccc2[C@]2(Cc3ccccc3)Cc3ccccc3N[C@H]12`, the growth with NCI-H23 lung was 91.4%; in the experiment with NCI-H226 lung it was 98.2%; in the experiment with NCI-H322M lung it was 111%; in the experiment with HOP-62 NSCLC, 120%; in the experiment with NCI-H460 lung, 111%; in the experiment on NCI-H522 lung, 71.7%. Further, the growth with A549/ATCC NSCLC is 109%; in the experiment on 786-0 renal, 106%; with COLO 205 colon, 118%; in the experiment with DU-145 prostate, 115%.
With `COc1ccc2nc3cc(Cl)ccc3c(NCCNCC(C)O)c2c1` (stereo not given), the growth is 42.8% in the experiment with NCI-H23 lung; 67.9% with NCI-H226 lung; 25.8% in the experiment with NCI-H322M lung; 19% with HOP-62 NSCLC; 0.055% (active) in the experiment on NCI-H460 lung; -56.5% (active) in the experiment on NCI-H522 lung. Besides, the growth is -3.68% (active) in the experiment with A549/ATCC NSCLC, 35.5% in the experiment on 786-0 renal, 8.35% (active) with COLO 205 colon and 28.8% with DU-145 prostate.
For the molecule `CCCC(F)C(=O)O` (stereo not given), the growth with NCI-H23 lung was 105%; in the experiment on NCI-H226 lung it was 114%; with NCI-H322M lung, 90.9%; in the experiment with HOP-62 NSCLC, 113%; with NCI-H460 lung it was 106%; with NCI-H522 lung, 89.5%. Also, the growth with A549/ATCC NSCLC was 92%; in the experiment on 786-0 renal, 97.2%; with COLO 205 colon it was 108%; in the experiment with DU-145 prostate, 117%.
For the molecule `C[C@@H]1C=C2C(=O)O[C@@H]3CC[C@H](C1)[C@]23O`, the growth with NCI-H23 lung is 80.6%; in the experiment with NCI-H226 lung, 106%; with NCI-H322M lung, 82.5%; in the experiment on HOP-62 NSCLC it was 71.7%; in the experiment with NCI-H460 lung it was 80.9%; with NCI-H522 lung, 2.22% (active). Besides, the growth with A549/ATCC NSCLC was 67.1%; in the experiment with 786-0 renal, 103%; in the experiment with COLO 205 colon, 74%; with DU-145 prostate it was -25.9% (active).
